This is a sample that favours compounds with a hit; in the whole collection about 19% have one here.
Giardia killer = Small Molecules that selectively kill Giardia lamblia: qHTS | Giardia lamblia trophozoite viability | activity change, % at 7.66 µM, hits read low | 0.15% of 340,000 active | AID 540267, 2011; in the data active = activity change below about -80%; inconclusive = between about -30% and that limit;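 note: parasites exposed to compound for two days anaerobically before the ATP read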
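Giardia trophozoites, 100 cells per well, were exposed to compounds for 48 hrs at 37 deg C under anaerobic conditions; viability was then read as ATP content by bioluminescence after 15-30 min at room temperature.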
ELG1 repair inh = qHTS screen for small molecules that inhibit ELG1-dependent DNA repair in human embryonic kidney (HEK293T) cells expressing luciferase-tagged ELG1; HEK293T ELG1-luciferase reporter, luminescence, 16 h; DNA damage induced by 5-fluorouridine; Potency, µM (top dose mostly 46.1 µM), usual class: inhibitors; 2.3% of 330,000 active; AID 504467, 2011; note: nearly all actives have a fitted effect of over 55% in size
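Luminescence from the luciferase reporter, measured 30 min after ONE-Glo reagent at room temperature, was the read-out. Beforehand, 2,000 cells per well were exposed for 16 hr at 37 °C to 5-fluorouridine together with compound or vehicle.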
TDP1 cell CPT = qHTS for Inhibitors of human tyrosyl-DNA phosphodiesterase 1 (TDP1): qHTS in cells in presence of CPT; chicken DT40 Tdp1-/-;hTDP1 cells + 20 nM CPT, ATP luminescence, 48 h; Potency, µM (titrated, usually from 46.2 µM), most hits filed as inhibitors; 12% of 420,000 active; AID 686979, 2013; note: nearly all actives have a fitted effect of over 55% in size
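Chicken DT40 Tdp1-/- cells complemented with human TDP1, 400 cells/well, exposed to compounds plus 20 nM camptothecin for at least 48 h at 37 C; viability read as ATP content by CellTiter-Glo luminescence.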
IL-1B inflam inh = qHTS for Inhibitors of Inflammasome Signaling: IL-1-beta AlphaLISA Primary Screen | activity change, % at 57.5 µM | THP-1 LPS/ATP IL-1B secretion, AlphaLISA, 16 h; hits give low values | 4.7% of 360,000 active | AID 743279, 2014; in the data active = activity change below about -50%; inconclusive = mostly about -30% to -49%
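THP-1 cells pretreated 1 hr with compounds (up to 57.5 uM final), then stimulated with LPS (250 ng/mL final) plus ATP (1.25 mM final); secreted IL-1B measured by AlphaLISA after 16 hr, decreased signal indicating inhibition.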
DT40 TDP1 no CPT = qHTS for Inhibitors of human tyrosyl-DNA phosphodiesterase 1 (TDP1): qHTS in cells in absence of CPT | DT40 Tdp1-/- hTDP1 cells, no CPT, ATP luminescence, 48 h | Potency, µM (series often up to 46.2 µM), most hits filed as inhibitors | 15% of 420,000 active | AID 686978, 2013; note: nearly all actives have a fitted effect of over 55% in size
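Camptothecin absent (DMSO only). Human TDP1-complemented DT40 knockout cells, 400 cells/well, 37 °C for minimum 48 hr; ATP measured via CellTiter-Glo, 30 min dark incubation, luminescence.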
TDP1 block = qHTS Assay for Inhibitors of Tyrosyl-DNA Phosphodiesterase (TDP1); Tyrosyl-DNA phosphodiesterase 1 (Homo sapiens), Q9NUW8; recombinant TDP1, AlphaScreen DNA substrate cleavage; Potency, µM (doses to about 130 µM), most hits filed as inhibitors; 0.28% of 350,000 active; note: nearly all actives have a fitted effect of over 40% in size
Target sequence (Q9NUW8 whole entry, looked up): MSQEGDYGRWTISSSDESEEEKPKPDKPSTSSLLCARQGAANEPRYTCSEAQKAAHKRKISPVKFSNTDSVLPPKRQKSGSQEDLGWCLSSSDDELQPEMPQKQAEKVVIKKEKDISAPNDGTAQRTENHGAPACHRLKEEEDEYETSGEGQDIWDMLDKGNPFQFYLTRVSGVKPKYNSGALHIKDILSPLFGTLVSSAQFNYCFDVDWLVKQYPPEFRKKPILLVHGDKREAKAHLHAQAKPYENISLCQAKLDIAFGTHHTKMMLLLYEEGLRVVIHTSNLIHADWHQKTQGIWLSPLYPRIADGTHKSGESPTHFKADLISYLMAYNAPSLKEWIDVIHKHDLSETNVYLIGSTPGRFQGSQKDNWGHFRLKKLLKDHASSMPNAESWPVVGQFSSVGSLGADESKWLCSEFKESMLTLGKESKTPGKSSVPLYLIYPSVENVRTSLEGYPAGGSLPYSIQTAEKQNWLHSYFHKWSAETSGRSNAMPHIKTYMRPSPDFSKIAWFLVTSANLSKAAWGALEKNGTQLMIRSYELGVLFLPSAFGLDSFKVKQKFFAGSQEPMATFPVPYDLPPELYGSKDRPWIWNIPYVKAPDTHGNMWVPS
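Signal: AlphaScreen proximity between streptavidin donor and anti-FITC acceptor beads on intact substrate. Reaction: Tdp1 1 nM, substrate 15 nM final, 5 min RT after 15 min compound preincubation.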
A number is an active result; i = inactive; ? = inconclusive; nt = no result given; ! = not active in a repeat; [ ] = another dose, or the depositor's remark. Unless noted, calls come from the whole dose curve; as a rule, active = well fitted curve in the direction sought with a large enough effect; inconclusive = small, poorly fitted or top-dose-only effect, or another doubt; inactive = no such curve, though single readings can be large; an effect the other way counts as inactive or inconclusive.

SMILES	Giardia killer	ELG1 repair inh	TDP1 cell CPT	IL-1B inflam inh	DT40 TDP1 no CPT	TDP1 block
Cc1cc(C)cc(NC(=O)N2CCNC(=O)C2CC(=O)Nc2cc(Cl)ccc2Cl)c1 (stereo not drawn)	i	i	?	-57	?	i
Fc1cccc(NCc2ccccc2-c2nnc(-c3ccccc3Cl)o2)c1	nt	nt	?	nt	?	i
CCCCN(C)CCNC(=O)c1ccc2c(c1)NC(=O)CN2	nt	nt	?	nt	?	i
O=C1S/C(=C\c2ccc(Cl)cc2)C(=O)N1CCn1cnnn1	i	?	i	-61.5	?	i
Cc1ccc(NC(=O)CSc2nc3nc(C)c(Cc4ccccc4)c(C)n3n2)cc1	nt	nt	?	nt	?	i
Nc1ccn(CCCN2CCN(Cc3cccc4ccccc34)CC2)c(=O)n1	nt	nt	i	i	?	nt
O=C1CN(C(=O)c2ccccc2[N+](=O)[O-])C(c2ccccc2)c2cc(Br)ccc2N1 (stereo not drawn)	i	18µM	21µM	i	?	nt
O=S(=O)(NCc1cccnc1)c1ccc2ccccc2c1	i	i	?	i	21µM	i[0.0935 µM]
CCOC(=O)N1CCN(S(=O)(=O)c2ccc3c(c2)SC(C)C(=O)N3)CC1 (stereo not drawn)	i	?	13µM	i	9.2µM	i
CCOc1ccc(NS(=O)(=O)c2ccc3[nH]cc(C(=O)NC(C)CC)c(=O)c3c2)cc1 (stereo not drawn)	i	i	?	i	21µM	i
COC(=O)C1=C(C)N(Cc2ccccc2)C(=O)N[C@H]1c1cccc(C(F)(F)F)c1	i	i	?	i	?	i[21 µM]
CC(C)(C)c1ccc(Cn2nnc3c(=O)[nH]c(C4CCCN(C(=O)c5cccs5)C4)nc32)cc1 (stereo not drawn)	i	i	16µM	?	?	nt
CCCCOC(=O)c1cccc(NC(=O)c2cc3ccccc3o2)c1	nt	nt	13µM	nt	5.2µM	i[12.3 µM]
CNC[C@H](O)c1ccc(O)c(O)c1	i	i	8.4µM!	?	12µM!	45µM!
CC(C)(C)OC(=O)NC(Cc1ccccc1)C(O)c1ccco1 (stereo not drawn)	i	nt	nt	nt	nt	i
COc1ccccc1CNC(=O)C1CCCN(S(=O)(=O)c2cccs2)C1 (stereo not drawn)	i	i	i	i	i	i
CC(C)Cn1c(=O)c2ccccc2n2c(CCC(=O)N3CCN(c4ccccc4F)CC3)nnc12	nt	nt	23.1µM	nt	23.1µM	i
COCCNC(=O)Cn1cnc2c(cnn2-c2ccc(C)cc2)c1=O	i	i	i	i	i	nt
CCn1c(SCc2cccnc2)nnc1-c1c[nH]c2ccccc12	i	i	15µM	i	?	i
Cc1oc(-c2ccccc2F)nc1CN1CCC(C(=O)NCc2ccco2)CC1	i	i	i	i	i	i
COc1ccccc1OCCN(C#N)c1nc(N(C)C)nc(N(C)C)n1	i	?	21µM	-77	?	i
O=C1c2ccccc2C(=O)N1C(CO)C(O)c1ccc([N+](=O)[O-])cc1 (stereo not drawn)	i	i	i	i	i	nt
Cc1cc(C)c2c(c1)N[C@H](c1cccs1)[C@@H]1CCO[C@H]21	i	i	i	i	?	i
CC1CCc2c(sc3nc(CN4CCOCC4)nc(NS(=O)(=O)c4cccc([N+](=O)[O-])c4)c23)C1 (stereo not drawn)	i	?	i	i	i	i
O=C(NNC(=O)C1CCN(c2ncccn2)CC1)c1ccncc1	i	i	i	i	i	i
SMILES	Giardia killer	ELG1 repair inh	TDP1 cell CPT	IL-1B inflam inh	DT40 TDP1 no CPT	TDP1 block
COc1cccc(NC(=O)Cn2nc(C)c3c(C)n(-c4ccccc4)nc3c2=O)c1	nt	nt	i	nt	i	i
Cc1cccc(NC(=O)c2nc[nH]c2C(=O)NCc2ccccc2)c1	i	i	?	i	?	i
CCc1nc2c(OCc3ccc(OC)cc3)cccn2c1N(C)C(=O)C(C)C	nt	nt	?	i	?	nt
Cc1oc(-c2ccccc2F)nc1CN1CCC(C(=O)NC2CCCc3ccccc32)CC1 (stereo not drawn)	i	?	14.6µM	i	?	i
NN/C(=C\[N+](=O)[O-])Nc1ccc(Cl)cc1	i	i	?	i	?	i
COc1ccccc1Nc1nc(-c2sc(NC(=O)c3ccccc3)nc2C)cs1	i	i	?	i	?	i
COc1cccc(OC)c1C(=O)NC(=S)Nc1ccc2c(c1)C(=O)N(C)C2=O	i	i	?	i	?	i
CCOC(=O)/C(Sc1nc(-c2ccccc2)cc(-c2ccccc2)c1C#N)=C(\C)O	i	i	i	i	29µM	nt
COC(=O)c1cc([N+](=O)[O-])c(-n2cncn2)c([N+](=O)[O-])c1	i	i	5.8µM	i	5.8µM	i
O=c1cc(-c2ccccc2O)oc2c(O)c(O)ccc12	nt	nt	24µM	nt	30µM	nt
CC1=C(C(=O)Nc2ccccc2)C(c2ccccc2)n2nc(-c3ccco3)nc2N1 (stereo not drawn)	nt	nt	i	nt	i	i
CCOC(=O)C1CCN(c2nc(C)nc3c2oc2ccccc23)CC1	i	?	23.1µM	i	23.1µM	i
CN(Cc1cn(C)c2ccccc12)C(=S)Nc1cc(F)cc(F)c1	i	i	i	i	?	i
CC1CCC(NC(=O)c2ccc3c(c2)S(=O)(=O)c2ccccc2C3=O)CC1 (stereo not drawn)	i	nt	?	i	14.6µM	nt
O=S(=O)(c1ccccc1)c1nc(-c2ccco2)oc1SCc1ccc(F)cc1	nt	nt	i	nt	?	i
Cc1ccc(S(=O)(=O)c2cc(OC(=O)c3ccco3)ccc2OC(=O)c2ccco2)cc1	i	i	?	i	16µM	i
Cc1ccc([C@H]2C[C@@H](O)[C@H](n3cc(-c4ccc(F)cc4)nn3)CN2C(=O)c2cccs2)cc1	nt	nt	?	i	15µM	nt
CCCn1c(SCC(=O)Nc2sc(C)c(C)c2C#N)nnc1C(C)C	i	20.6µM	i	i	i	i
CCOC(=O)C1(CCc2ccccc2)CCN(Cc2ccc(C(=O)OC)cc2)CC1	i	i	?	i	16µM	nt
CCC1CCCCN1C(=O)Cn1c(=O)n(CCCCCC(=O)NCc2ccc(F)cc2)c(=O)c2sccc21 (stereo not drawn)	nt	nt	?	nt	?	i
CCOc1ccc(C(=O)Nc2ccc3nc(SCC(=O)N(C)c4ccccc4)sc3c2)cc1	nt	nt	2.06µM	nt	3.66µM	i
Cc1ccccc1P(=O)(c1ccccc1)c1ccccc1C	nt	nt	?	i	18µM	nt
O=S1(=O)N[C@H](Cc2ccccc2)COc2cccc(N3CCSCC3)c21	nt	nt	i	i	i	nt
Cc1nnc2c(-c3ccccc3)nc3ccccc3n12	i	?	i	i	?	i
CCOCCOC(=O)c1[nH]c2c(c1C)C(=O)CC(c1cccs1)C2 (stereo not drawn)	i	?	1µM	i	0.82µM	i
Cc1cccc(C(=O)Nc2cccc(OCc3cc(=O)n4cc(C)sc4n3)c2)c1	nt	nt	?	nt	?	i

From PubChem BioAssay
